From PubChem
An excerpt weighted towards active compounds, which were near 2.4% of everything screened.
D2 PAM-1: human D2 receptor positive allosteric modulation; 0.23% of 360,000 active; potentiation, % (no concentration beside the values); P14416; DiscoveRx D2 beta-arrestin cells, luminescence, 90 min; 100% = 57 uM dopamine signal; AID 624464; in the data active = potentiation above about 50%; inconclusive = mostly about 30% to 49%
Target sequence (P14416 whole entry, looked up): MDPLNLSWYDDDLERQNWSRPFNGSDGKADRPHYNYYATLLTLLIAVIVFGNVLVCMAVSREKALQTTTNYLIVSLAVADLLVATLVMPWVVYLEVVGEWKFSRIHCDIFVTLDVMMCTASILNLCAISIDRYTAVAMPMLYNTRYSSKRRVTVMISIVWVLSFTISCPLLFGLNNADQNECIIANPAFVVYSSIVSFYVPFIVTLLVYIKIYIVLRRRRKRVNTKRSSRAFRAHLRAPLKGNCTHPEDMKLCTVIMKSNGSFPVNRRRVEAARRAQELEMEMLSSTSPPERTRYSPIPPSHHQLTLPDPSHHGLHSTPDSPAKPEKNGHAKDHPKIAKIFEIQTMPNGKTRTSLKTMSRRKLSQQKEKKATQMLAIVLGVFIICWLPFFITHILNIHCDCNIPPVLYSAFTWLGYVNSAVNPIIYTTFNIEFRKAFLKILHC
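D2 cells co-treated with compound plus 50 nM dopamine (EC20) for 90 min at 37 deg C to detect potentiation. Beta-arrestin recruitment was read as enzyme-fragment luminescence after 1 h at ambient temperature. Full response was set by 57 uM dopamine.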
D2 ag-1: activates the human D2 dopamine receptor. AID 485358. activation, % at 2 µM. P14416. 0.53% of 340,000 active. HEK293 T-REx D2 cells, calcium flux agonist mode;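 active = activation over 3 SD above normal in the single-dose calcium agonist read, cut at about 30% in these data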; note: 0% is about no effect
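Agonism is scored from calcium flux in a force-coupled, inducible HEK293 cell line expressing D2, read kinetically for 180 s after compound addition against dopamine controls.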
D2 ag-2: agonists of human D2 dopamine receptor (beta-arrestin); P14416; DiscoveRx PathHunter D2 beta-arrestin, luminescence, 90 min; 100% = 57 uM dopamine signal; activation, % (concentration not given with the values); 0.084% of 360,000 active; in the data active = activation above about 40%; inconclusive = between about 15% and that limit
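Agonist mode: compounds alone added to overnight-plated D2 PathHunter cells for 90 min at 37 C, with 57 uM final dopamine (EC100) defining full response. Beta-arrestin recruitment detected by chemiluminescent reagent, read after 1 h at ambient temperature.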
D2 antag: antagonizes the human D2 dopamine receptor; 2% of 340,000 active; HEK293 TREx D2 cells, calcium flux, dopamine EC80; inhibition, % at 10 µM; P14416; in the data active = inhibition above about 30%; inactive = below that, where a call was filed; note: 0% is about no effect
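Inhibition of EC80 dopamine-driven calcium flux, recorded kinetically, defines activity here; cells are a tetracycline-induced HEK293 T-REx line expressing force-coupled D2.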
D2 PAM-2: D2 dopamine receptor (human) potentiation; 0.34% of 340,000 active; HEK293 T-REx D2, calcium flux, EC20 dopamine potentiation; potentiation, % at 10 µM;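 active = potentiation over 3 SD above the plate norm, cut at about 30% in these data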; note: 0% is about no effect
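Calcium flux readout, no-wash dye, 1 read/s. Inducible HEK293 Trex D2 line, overnight 30 C. Compound alone 180 s (agonist flags), then EC20 dopamine, another 180 s to score potentiation.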
Starred values were filed as active, the others as inactive; ? = inconclusive; / = no result given.

SMILES	D2 PAM-1	D2 ag-1	D2 ag-2	D2 antag	D2 PAM-2
CCN(c1ccc(F)cc1)S(=O)(=O)c1cccc2nsnc12	-2.4	0.3	-1.3	-16.6	-11.6
COc1cccc2cc(C(=O)NCc3ccc(Cl)cc3)c(=N)oc12	-2.4	-2.1	-3.5	105.9*	10.6
CCOC(=O)c1c(C)oc2c1c(C=NCCO)c(O)c1ccccc12	19.5	3.4	8.2	-25.3	12.0
CC(NC(=O)COC(=O)CCc1ccccc1)c1ccccc1 (stereo not drawn)	-8.9	-0.8	-1.7	34.8*	-24.7
COc1ccc(C)cc1NC(=O)NCc1ccc(F)cc1	-22.3	-0.7	-5.7	52.8*	-20.3
Cc1nc(NC(=O)c2cc(-n3cnnc3)ccc2Cl)ccc1Br	3.3	0.9	-1.7	30.4*	12.8
NNC(=O)CN1C(c2ccccc2)=Nc2ccc(Br)cc2C1c1ccccc1 (stereo not drawn)	-17.0	-0.2	-5.8	81.5*	-32.1
O=C(COC(=O)/C=C/c1cccc(F)c1)NNC(=O)c1ccccc1	-4.3	0.1	5.8	45.4*	3.7
CCN(CC)C(=O)Cn1c(=O)n(CC(=O)N2CCCCC2)c(=O)c2sccc21	6.2	0.4	-2.4	33.0*	-1.4
COc1ccc(CCNC(=O)CCNC(=O)c2ccc(Br)cc2)cc1OC	-2.4	34.9*	0.5	-8.0	-9.0
O=C(O)C(Cc1ccccc1)N1C(=O)c2ccccc2C1=O (stereo not drawn)	4.5	0.5	-3.0	13.7	-16.4
Cc1ccc(-c2cc3nc(-c4ccccc4)cc(C(F)(F)F)n3n2)cc1	/	0.5	/	/	7.3
COc1cc(=O)[nH]c(SCc2c(F)c(F)c(F)c(F)c2F)n1	-4.6	-0.6	2.5	-1.2	95.2*
CCOC1=C2[C@@H](CN(S(=O)(=O)c3ccc(C)cc3)[C@H]2c2ccccc2F)[C@H]2C(=O)N(C3CCCCC3)C(=O)[C@H]2C1	-1.0	/	-2.8	/	/
COc1cc(/C=C/C(=O)c2ccc3c(c2)OCO3)cc(Cl)c1O	-8.1	78.3*	-6.4	34.8*	-4.9
CC(=O)c1cc2c(cc1NC(=O)CSc1ncccn1)OCO2	-17.2	/	-1.5	/	/
O=C1CCCN2N=C(SCC(=O)N3N=C(c4ccc(Br)cc4)CC3c3ccc(F)cc3)SC2=N1 (stereo not drawn)	-7.0	3.6	0.9	14.8	-2.2
Cn1c(C(=O)Nc2ccc(Cl)cc2)cc2cc(Cl)ccc21	-3.3	0.7	6.4	-2.7	4.8
Oc1ccccc1N1CCN(C(c2ccccc2)c2ccccc2)CC1	-3.1	-0.2	-4.5	30.3*	-1.6
CCOC(=O)c1c(NC(=O)Cn2c(=O)oc3ccccc32)oc(C)c1C(C)=O	-12.4	-0.5	5.6	30.5*	17.4
C[C@@H]1NC(=O)[C@H](CCCN=C(N)N)NC(=O)c2cc([N+](=O)[O-])cc(I)c2OCC[C@@H](C(N)=O)NC1=O	/	-1.1	/	31.9*	0.2
Cc1ccccc1C(=O)NNC(=S)NC(=O)c1ccc(Cl)cc1Cl	-12.3	46.3*	-3.4	30.9*	-14.7
O=C(N/N=C/C(Br)=C/c1ccccc1)c1ccc([N+](=O)[O-])cc1	-19.6	-0.1	4.2	39.1*	-8.5
COc1ccc(CN(C)c2ccc(-c3nc(-c4ccccc4)no3)cc2[N+](=O)[O-])cc1	/	/	/	/	-4.8
Cc1cccc(NC(=O)c2sc(-n3nc(C)c(Cc4ccc5c(c4)OCO5)c3C)nc2C)c1C	/	1.7	/	/	-1.8
SMILES	D2 PAM-1	D2 ag-1	D2 ag-2	D2 antag	D2 PAM-2
CCN(c1ccccc1)S(=O)(=O)c1nnc(NC(=O)COc2cccc(C)c2)s1	/	0.5	/	/	-3.3
Cc1cc2c(cc1[N+](=O)[O-])NC(CNC(C)C)CC2 (stereo not drawn)	-25.9	-0.5	-2.5	64.8*	-20.9
COCCNC(=O)COc1cc(=O)n(C)c2ccccc12	1.1	0.2	0.9	-17.7	1.6
COc1cc(Cl)c(CC(=O)c2c[nH]c3ccccc23)cc1OC	-4.5	0.8	4.1	32.5*	-3.2
COc1ccccc1CN1CC(C(=O)NCCN(C)CCc2ccccc2)CCC1=O (stereo not drawn)	-23.7	45.5*	0.5	24.2	-16.4
COCCn1c(=O)[nH]c2cc(C(=O)NCCN3CCN(c4ccccc4)CC3)ccc2c1=O	-0.3	83.5*	?	143.5*	-28.1
CC(C)(C)c1ccccc1OCCCCCNCCO	-16.1	0.7	-4.7	50.4*	-30.2
COc1ccc(S(=O)(=O)Nc2ccc(N3CCOCC3)cc2)cc1[N+](=O)[O-]	3.7	-0.6	2.1	2.4	0.7
CC(=O)N1CCN(C(=O)c2cc(S(=O)(=O)N(C)Cc3ccccc3)ccc2Cl)CC1	14.5	1.5	-0.2	30.1*	25.6
CC(C)OCCCNC(=O)Cc1ccc(F)cc1	-3.3	0.9	-1.3	57.1*	-20.4
S=C(NCC1CCCO1)N1CCN(c2nc(-c3ccccc3)cs2)CC1 (stereo not drawn)	-15.8	1.2	0.9	66.6*	-19.6
COc1cccc(C2CC(=O)N3CN(C4CCCCC4)CSC3=C2C#N)c1 (stereo not drawn)	/	0.1	/	/	4.2
COc1cccc(NC(=O)/C=C/c2ccccc2[N+](=O)[O-])c1	-27.6	-0.8	-0.1	-4.6	-20.6
CCOC(=O)c1ccc(NC(=O)CSc2nccn2Cc2ccc(OC)cc2)cc1	/	-0.6	/	/	12.2
O=C(CNC(=O)c1ccco1)NCC(=O)OCC(=O)c1ccc(Cl)c([N+](=O)[O-])c1	-30.9	-0.2	-28.0	4.7	38.0*
O=C(O)c1ccccc1SCC(=O)N1CCCCC1	3.3	-0.1	-0.6	-0.2	3.2
CCOc1ccccc1C(=O)NC(C)c1ccc2c(c1)OCO2 (stereo not drawn)	-2.0	-0.1	-1.0	39.9*	0.4
CCCOc1ccc(C(=O)NC(=S)NNC(=O)c2c(-c3ccccc3)noc2C)cc1	-22.8	70.0*	-13.8	24.6	-12.0
COc1ccc(NC(=O)CN(C)CC(=O)Nc2sc3c(c2C#N)CCC3)cc1	-0.1	-0.4	7.2	32.2*	4.4
OC(COc1ccc(Cl)cc1)CN1CCN(c2ccccn2)CC1 (stereo not drawn)	-10.1	/	7.7	/	/
COc1ccc2cc(C(=O)/C=C/c3cc(OC)c(O)c(OC)c3)ccc2c1	-4.0	4.1	-3.6	16.1	3.1
COc1ccc(/C(N)=N/OC(=O)c2ccc3c(c2)OCO3)cc1OC	84.3*	-0.1	11.7	-10.2	1.2
